This is an account of results in PubChem BioAssay (NCI).

This is part of a sample that, as a whole, favours compounds with a hit. Of some 83,000 tested, about 20% had one in any assay.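 Assay: single dose, 48 h. Readout: percent growth (0 = no net growth; negative = cell death). Active: <10.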 A number with no mark means an inactive call. The source made the active and inactive calls.

What all share (experiment): NCI-60 one-dose screen, 48 h (100 = growth as untreated, 0 = no growth, -100 = all killed)
Test [1] has as its system HCT-15 colon. Conditions: 10 µM unless noted.
Test [2] has as its system HT29 colon. Particulars: 10 µM unless noted.
Test [3] concerns SNB-19 CNS. Conditions: 10 µM unless noted.
Test [4] concerns U251 CNS. Conditions: 10 µM unless noted.
Test [5] deals with PC-3 prostate. Conditions: 10 µM unless noted.
In test [6] the test system is SK-MEL-5 melanoma. Conditions: 10 µM unless noted.
The subject of test [7] is UACC-62 melanoma. Particulars: 10 µM unless noted.
In test [8] the test system is LOX IMVI melanoma. Conditions: 10 µM unless noted.
In test [9] the test system is SK-MEL-28 melanoma. Particulars: 10 µM unless noted.
Test [10] has as its system SK-MEL-2 melanoma. Particulars: 10 µM unless noted.
For test [11], the system named is EKVX NSCLC. Conditions: 10 µM unless noted.
Test [12] has as its system SN12C renal. Conditions: 10 µM unless noted.
In test [13] the test system is UO-31 renal. Conditions: 10 µM unless noted.
Test [14] concerns TK-10 renal. Particulars: 10 µM unless noted.
Test [15] relates to ACHN renal. Particulars: 10 µM unless noted.
Test [16] concerns CAKI-1 renal. Particulars: 10 µM unless noted.
Test [17] relates to A498 renal. Particulars: 10 µM unless noted.
For test [18], the system named is CCRF-CEM leukemia. Particulars: 10 µM unless noted.
The subject of test [19] is MOLT-4 leukemia. Conditions: 10 µM unless noted.
The subject of test [20] is SNB-75 CNS. Particulars: 10 µM.

Consider `C=C(C)[C@@H]1CC[C@]2(C(=O)O)CC[C@]3(C)[C@H](CC[C@@H]4[C@@]5(C)C[C@@H](CC#Cc6ccc(C(F)(F)F)cc6)[C@H](O)C(C)(C)[C@@H]5CC[C@]43C)[C@@H]12`, for which the growth is 36.2% in test [1]; 15.7% in [2]; 30.8% in test [3]; -4.28% (active) in test [4]; -52.2% (active) in test [5]; -32.9% (active) in test [6]. Further, the growth in test [7] is -31.5% (active); in test [8], -53.5% (active); in test [9], -40.8% (active); in test [10], -27% (active); in [11], 24.3%; in test [12], 17.6%. In addition, the growth is 41% in [13]; 38.2% in [14]; 31.2% in [15]; 50% in test [16]; -36.1% (active) in test [17]; -2.71% (active) in test [18]. In addition, the growth in test [19] was 4.32% (active).

Regarding `Cc1nc2cncc(C#Cc3cncc(C(=O)Nc4ccc(CN5CCN(C)CC5)c(C(F)(F)F)c4)c3)c2nc1C`, the growth in test [1] was 8.31% (active); in [2] it was 3.88% (active); in test [3] it was 49.7%; in test [4], 36%; in test [5] it was 25.6%; in [6], -18.1% (active). In addition, the growth is -32% (active) in [7]; -77.9% (active) in test [8]; -8.83% (active) in test [9]; -47.7% (active) in [10]; 6.58% (active) in [11]; 4.16% (active) in [12]. The growth was -12.5% (active) in test [13]; 17.5% in test [14]; -5.33% (active) in [15]; -28.4% (active) in test [16]; -36.9% (active) in test [17]; 16.2% in test [18]. Further, in [19], the growth was 21.1%.

With `CN(C)CCOC(=O)Nc1ccccc1Cl`, the growth in test [1] is 103%; in [2] it was 110%; in test [3], 104%; in test [4], 108%; in [5] it was 93.5%; in [6] it was 104%. Also, the growth in test [7] was 110%; in test [8] it was 101%; in test [9] it was 115%; in [10] it was 118%; in [11], 115%; in [12], 104%. Also, the growth was 86.6% in test [13]; 106% in test [14]; 108% in test [15]; 97.7% in test [16]; 112% in test [17]; 93.4% in test [18]. In [19], the growth is 99.2%.

As to `COc1ccc(C2NN=C3c4ccccc4CCC32)cc1` (centres undefined), the growth is 40% in [1]; 44.5% in [2]; 48.3% in test [20]; 76.5% in test [3]; 80.4% in test [4]; 66.6% in test [5]. Moreover, the growth in test [6] was 15.2%; in test [7], 49.9%; in [8], 72.5%; in [9], 76%; in test [10] it was 78.1%; in test [11], 64.3%. Moreover, the growth is 84.4% in test [12]; 54.1% in [13]; 76.4% in test [14]; 93.4% in test [15]; 21.9% in test [16]; 58.2% in test [17]. The figures for the growth in test [18] and in [19] were 13.4% and 16.8%, respectively.

For `Cn1ccc(=O)c(S(N)(=O)=O)c1`, the growth in test [1] was 109%; in [2] it was 107%; in test [20], 79.2%; in test [3], 95.5%; in test [4] it was 90.7%; in test [5] it was 101%. Moreover, the growth in test [6] is 112%; in test [7], 95.8%; in [8], 91.9%; in test [9], 116%; in [10] it was 99.8%; in [11], 89.3%. Besides, the growth in test [12] is 101%; in test [13], 69%; in test [14] it was 113%; in test [15], 95.5%; in test [16], 67.2%; in [17], 107%. In addition, the growth in test [18] was 99.9%; in test [19], 94.4%.

Take `COc1ccc(/C=C\c2cc(OC)c(OC)c(OC)c2)cc1OC(=O)c1cccc(Cn2cc(CCOC(=O)c3cccc(Cn4nnc5c4C(=O)c4ccccc4C5=O)c3)nn2)c1`: the growth in test [1] is 10.5%; in [2] it was 12.2%; in test [3], 28.6%; in test [4] it was 23.8%; in test [5], 22.8%; in [6] it was -28.8% (active). Further, the growth in test [7] was 45.7%; in [8], 21.2%; in [9] it was 58%; in test [10] it was 50.9%; in [11], 58.3%; in test [12], 18.9%. The growth was 36.6% in test [13]; 76.4% in test [14]; 17.2% in test [15]; 31.2% in test [16]; -4.1% (active) in test [17]; 8.91% (active) in test [18]. Moreover, the growth in [19] is 20.7%.

On to `CCOC(=O)c1cn2c3c(cccc3c1=O)C(=O)/C(=C/c1cccc(Cl)c1Cl)C2`, for which the growth is 117% in test [1]; 99.9% in test [2]; 94.9% in test [3]; 94.6% in test [4]; 90.8% in test [5]; 91.2% in [6]. Moreover, the growth is 67.9% in test [7]; 99.7% in test [8]; 106% in [9]; 87.7% in test [10]; 99.3% in test [11]; 94.2% in test [12]. In addition, the growth was 61.7% in test [13]; 100% in test [14]; 106% in test [15]; 91.6% in test [16]; 99.1% in test [17]; 99.2% in test [18]. The growth in test [19] was 102%.

Regarding `O=C1/C(=C/c2ccc([N+](=O)[O-])cc2)CN(C(=O)CCN2CCC(=NO)CC2)C/C1=C\c1ccc([N+](=O)[O-])cc1`, the growth is -68.4% (active) in [1]; -49.7% (active) in test [2]; -41.6% (active) in test [3]; -56.8% (active) in test [4]; -34.6% (active) in test [5]; -50.5% (active) in test [6]. The growth in test [7] was -52.2% (active); in test [8] it was -83.3% (active); in test [9], -30.6% (active); in [10] it was 2.76% (active); in test [11], -31.9% (active); in test [12], -17.6% (active). In addition, the growth in test [13] is -94.9% (active); in test [14] it was 8.77% (active); in [15], -59.2% (active); in test [16], -46.3% (active); in [17], -3.11% (active); in test [18], -13.3% (active). Also, in [19], the growth was -7.02% (active).
